Screening results: PubChem, National Center for Advancing Translational Sciences (NCATS)
TrxR1 inh = inhibitors of rat thioredoxin reductase 1 | O89049 | recombinant rTrxR1, NADPH fluorescence consumption, selenite substrate | Potency, µM (highest dose often 114 µM), without a hit: at the highest dose activity change, negative = inhibition, usual class: inhibitors | hit rate 1% among 390,000 | AID 588453; note: potency is the fitted concentration of half-maximal effect; nearly all actives have a fitted effect of over 65% in size
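Rat TrxR1 (90 nM in the dispensed reagent) was pre-reduced with 400 uM NADPH for 5 min at room temperature, then incubated with compound for 15 min. After 400 uM selenite was added, NADPH fluorescence (Ex 340/Em 450 nm) was followed for 8 min.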
Gal4-VP16 FLuc = counter-screen for ROR gamma inhibitors: Gal4-VP16 reporter; Drosophila S2 Gal4-VP16 UAS-luciferase, luminescence, 20 h; hit rate 3.5% among 310,000; Potency, µM (highest dose often 53.6 µM), inactives show top-dose activity, negative = inhibition, most hits filed as inhibitors;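 note: Gal4-VP16 expression switched on by copper sulfate through the metallothionein promoter; potency is the fitted concentration of half-maximal effect; nearly all actives have a fitted effect of over 50% in size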
RORgamma inh = inhibitors of mouse ROR gamma transcriptional activity | Potency, µM (doses to about 53.6 µM), inactives show top-dose activity change, negative = inhibition, actives largely listed as inhibitors | hit rate 5.4% among 310,000 | AID 2551 | Drosophila S2 Gal4-RORgamma UAS-luciferase reporter, 20 h | P51450; note: potency is the fitted concentration of half-maximal effect; nearly all actives have a fitted effect of over 60% in size
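Compounds are pin-transferred onto Drosophila Schneider cells expressing a copper-inducible Gal4–ROR gamma transactivation domain fusion. After 1 hr, copper sulfate is added to 700 uM final; luciferase is read 20 hr later.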
TrxR1 substrate = is turned over as a substrate by rat TrxR1 | hit rate 0.01% among 390,000 | purified TrxR1 substrate turnover, NADPH consumption readout | AID 588456 | O89049 | Potency, µM (top dose mostly 114 µM), inactives show at the top dose activity change, negative = substrate turnover; note: potency is the fitted concentration of half-maximal effect; nearly all actives have a fitted effect of over 50% in size
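Rat TrxR1, dispensed at 90 nM, was prereduced with 400 uM NADPH (final) for 5 min at ~22 deg C, then incubated with compound 15 min before 400 uM selenite. A first-read NADPH fluorescence drop versus no-compound background flagged substrates.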
GALK inh = inhibitors of human galactokinase; Purified GALK, Kinase-Glo residual ATP luminescence; Potency, µM (highest dose often 57.5 µM), without a hit: at the highest dose activity change, negative = inhibition, actives largely listed as inhibitors; hit rate 0.007% among 270,000; AID 1868; note: potency is the fitted concentration of half-maximal effect
Target sequence (P51570 whole entry, looked up): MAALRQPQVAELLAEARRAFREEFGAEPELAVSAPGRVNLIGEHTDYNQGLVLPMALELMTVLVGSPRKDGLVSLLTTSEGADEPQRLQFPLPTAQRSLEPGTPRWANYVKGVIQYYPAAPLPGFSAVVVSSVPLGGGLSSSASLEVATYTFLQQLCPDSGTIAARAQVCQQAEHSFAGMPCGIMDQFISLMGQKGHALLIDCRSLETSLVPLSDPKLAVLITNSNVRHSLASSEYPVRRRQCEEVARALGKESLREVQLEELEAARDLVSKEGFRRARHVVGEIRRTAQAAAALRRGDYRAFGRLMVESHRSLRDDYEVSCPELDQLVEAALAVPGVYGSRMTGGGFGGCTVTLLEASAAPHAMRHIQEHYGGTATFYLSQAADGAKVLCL
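Quantitative HTS: GALK 5 nM, ATP 35 uM, galactose 100 uM, 1 h room temperature, then luciferase-based ATP detection.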
FBPA coupling cs = counter-screen for Giardia aldolase inhibitors: coupling enzyme system; coupling enzyme system counterscreen, AmpLite Red fluorescence; activity change, negative = inhibition, % at 58.2 µM, hits read low; hit rate 0.67% among 290,000; in the data active = activity change below about -30%
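Activity here indicates interference with the coupling reaction, not aldolase inhibition. Compounds at 57.5 uM final met coupling enzymes for 10 min at RT; substrate and AmpLite Red detection followed, with a 525/598 nm fluorescence read after 20 min.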
An asterisk follows results filed as active; ? = inconclusive; . = no result given; [ ] = dose if it differs, or a comment. Compounds with a hit are over-represented: about 5.9% of the library has one in this group of screens. Unless noted, calls come from the whole dose curve; as a rule, active = well fitted curve in the direction sought with a large enough effect; inconclusive = small, poorly fitted or top-dose-only effect, or another doubt; inactive = no such curve, though single readings can be large; an effect the other way counts as inactive or inconclusive. % is set by controls: 0 for no effect and ±100 for the full control effect.

SMILES	TrxR1 inh	Gal4-VP16 FLuc	RORgamma inh	TrxR1 substrate	GALK inh	FBPA coupling cs
CN(c1ccccc1)c1nc(N2CCCC2)nc(-n2ccnc2)n1	1%	11µM*	4.5µM*	-1%	-2%	0
CCOC(=O)CCCc1sc(N)nc1-c1[nH]c(=O)[nH]c1C	7.9µM*	?	-1%	-5%[57.1 µM]	4%	-12
CCOC(=O)N1CCN(C(=O)CCCn2c(=S)[nH]c3ccccc3c2=O)CC1	-22%	-13%	-3%	-5%	1%	-7
C#CCOCCOCCOCCNc1nc(N2CCN(C(=O)[C@H](Cc3cc4ccccc4[nH]3)n3cc([C@@H](N)CC(C)C)nn3)CC2)nc(N2CCN(C(=O)[C@H](Cc3cc4ccccc4[nH]3)n3cc([C@@H](N)CC(C)C)nn3)CC2)n1	-12%	16µM*	?	4%	2%	-6
CC1=CSC2=NC(=O)/C(=C\c3cccn3-c3ccccc3)C(=N)N12	-16%	7%	-4%	-4%	1%	1
CCC(C)[C@H](NC(=O)NCc1cccnc1)C(=O)OC (stereo not given in full)	16%	1%	-10%	2%	-1%	3
CN1CCN(C(=S)NC(=O)c2ccccc2Cl)CC1	-7%	18µM*	14µM*	-4%	-7%	.
O=C1C(Cl)=C(N2CCN(c3ccccc3[N+](=O)[O-])CC2)C(=O)c2ccccc21	0.79µM*	?	-93%	11%	0%	-41*
Cc1cccc(NC(=O)CNC(=O)COC(=O)CCS(=O)(=O)c2ccccc2)c1C	-15%	-12%	-2%	-6%	-5%	3
CCN(CC)S(=O)(=O)c1cccc(-c2n[nH]c(=S)n2/N=C/c2ccc(OC)cc2)c1	-35%	-10%	?	-13%	-4%	0
Cn1cnc(S(=O)(=O)N2CCN(c3cccc(C(F)(F)F)c3)CC2)c1	-1%	-2%	5%	-3%	-2%	5
COc1ccc(/C=C\C(=O)NCC(=O)N/N=C/c2cccc(OC)c2O)cc1	13%	7.9µM*	1.6µM*	0%	-1%	1
COc1ccc(NC(=O)NC2CCCCC2C)cc1 (stereo not given)	30%	26%	18%	1%	-2%	0
Cn1cc(/C=N/NC(N)=S)c2ccccc21	-25%	22µM*	?	-14%	-2%	-6
Cn1c(SC(C(=O)Nc2ccc(F)cc2)c2ccccc2)nc2ccccc21 (stereo not given)	12%	?	11µM*	-1%	.	-6
CCOc1ccc(-c2noc(CCCC(=O)NC3CCCCC3)n2)cc1OC	15%[57.1 µM]	-13%	3%	8%[57.1 µM]	-2%	-2
Cc1ccc(C2CC2c2n[nH]c(=S)n2-c2cccc(Cl)c2)cc1 (stereo not given)	-27%	7.1µM*	2.5µM*	-12%	0%	5
COc1ccc(NC(=S)N(CCCN2CCCC2)Cc2cccs2)cc1	-4%[57.1 µM]	-5%	3%	6%[57.1 µM]	1%	0
COc1ccc(CN2CSC(=S)N(Cc3ccccc3)C2)cc1	3%	10µM*	?	-4%	9%	-2
CC(=O)NC12CC3CC(C1)CC(C(=O)N1CCN(S(=O)(=O)c4cccc(F)c4)CC1)(C3)C2	10%	-10%	-11%	3%	0%	-2
CCOC(=O)CSc1nc2c(sc3ccc([N+](=O)[O-])cc32)c(=O)n1Cc1ccco1	13%	5.6µM*	8.9µM*	7%	0%	4
CC(C)(C)N1C(=O)c2ccc(C(=O)Nc3nccs3)cc2C1=O	2%[57.1 µM]	?	7.1µM*	-4%	-1%	-2
Cc1ccccc1NC(=O)c1nnn(-c2ccc3c(c2)OCCO3)c1N	10%	?	0.63µM*	-4%	4%	2
COC(=O)C1=C(C)N(Cc2ccccc2)C(=S)N[C@H]1CCc1ccccc1	.	?	4.5µM*	.	.	1
CC(C)[C@H](NC(=O)c1ccccc1)C(=O)Nc1cccc(S(=O)(=O)N2CCOCC2)c1	-8%	.	.	-10%	.	.
SMILES	TrxR1 inh	Gal4-VP16 FLuc	RORgamma inh	TrxR1 substrate	GALK inh	FBPA coupling cs
COc1ccc(OCC(=O)NC(=S)Nc2ccc3c4c(cccc24)CC3)cc1	20%	?	?	9%	.	1
COc1ccc(Br)cc1C(=O)NCc1cccnc1	-6%	-6%	5%	-1%	-1%	0
Cc1ccc(-n2c(COc3ccccc3)n[nH]c2=S)cc1	-5%[57.1 µM]	?	2.5µM*	11%	-1%	5
NS(=O)(=O)c1ccc(CCNCc2cc(Cl)ccc2OCc2ccccc2)cc1	23%	?	?	-1%	-4%	2
O=C(Nc1ccccn1)c1ccco1	21%	3%	6%	5%	-1%	.
Clc1cccc(C=NC=Nc2cccc(Cl)c2)c1	.	-7%	0%	.	.	0
Cc1cc(=S)cc(C)n1CCO	35µM*	-4%	4%	0%	.	0
O=C(O)CCC(=O)N1CCC(n2nnc3cc(C(F)(F)F)ccc32)CC1	4%	2%	27%	3%	4%	-1
C=CCc1cccc(/C=N/NC(=O)C(C)Nc2cccc(C)c2)c1O (stereo not given)	10%	2.5µM*	0.04µM*	-3%	-1%	-7
CCOC(=O)CNC(=O)C(Cc1ccccc1)NS(=O)(=O)c1ccc2c(c1)CCC(=O)N2 (stereo not given)	-5%	.	.	-2%	.	.
CCOc1cccc2cc(-c3nnc(Nc4ccc(F)c(Cl)c4)s3)c(=O)oc12	28%[57.1 µM]	.	.	3%[57.1 µM]	.	.
Cc1ccc(S(=O)(=O)N2CCC[C@H]2C(=O)OCC(=O)c2ccc3c(c2)NC(=O)CO3)cc1	-20%	-13%	-1%	-19%	-1%	-2
Oc1c(Cl)cc(Cl)c2c1NCCC2	2.2µM*	5µM*	3.2µM*	-7%	0%	-48*
O=C(OC(c1ccc(NS(=O)(=O)c2ccccc2)cc1)(C(F)(F)F)C(F)(F)F)c1ccccc1	8%[57.1 µM]	?	14µM*	-26%[57.1 µM]	-2%	-2
CC(C)(C)c1ccc(/C=C2\SC(=O)N(CCNC(=O)c3cccc(S(=O)(=O)N4CCOCC4)c3)C2=O)cc1	-16%	2µM*	?	-15%	0%	-6
Cn1c(SCC(=O)N(Cc2ccccc2)C(C)(C)C)nc2ccccc21	19%	-22%	?	0%	-4%	-1
S=c1nc(-c2ccccc2)n(Cc2cccnc2)c2c1CCCC2	-19%	7%	4%	-8%	4%	2
CCc1ccc(S(=O)(=O)/N=C2\C=C(NS(=O)(=O)c3ccccc3)C(=O)c3ccccc32)cc1	?	-3%	-19%	-14%	1%	-34*
O=C(/C=C/c1ccco1)NC(=S)Nc1cccc([N+](=O)[O-])c1	20µM*	?	?	-2%[57.1 µM]	0%	-1
COc1cccc(/C=N/Nc2cc(-n3nc(C)cc3-c3ccccc3)ncn2)c1O	-15%	1µM*	?	-5%	-1%	1
